# HCV inh: inhibitors of hepatitis C virus infection. Huh7.5.1 HCVcc-Cre infection, luciferase reporter, 44 h. Potency, µM (highest dose often 41.8 µM), for inactives: at the top dose activity change, negative = inhibition, usual class: inhibitors. 340,000 compounds, 3.4% hits. AID 651820; further: potency means the concentration at half of the fitted maximal effect; on the % scale 0 is the no-effect control and ±100 the full control effect
#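 Cells seeded at 1,000/well and cultured 4 h, then compounds added followed by HCVcc-Cre virus (~0.5 moi). After 44 h further culture, luciferase substrate was added, plates held 15 min at room temperature, and luminescence read for 15 sec.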
# HCMV antiviral: inhibitors of human cytomegalovirus; 410,000 compounds, 4.5% hits; activity change, negative = inhibition, % at 57.5 µM; AID 1259415; HFF cells, HCMV-luciferase reporter, 72 h; active compounds read low; in the data active means activity change below about -60%; inconclusive means no clear call, values can overlap the other calls; inactive means above about -39%; further: on the % scale 0 is the no-effect control and ±100 the full control effect
#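 Compounds were evaluated in HFFs infected with an HCMV luciferase reporter virus (MOI 1 PFU/cell). Luciferase in lysates collected 72 h post infection served as the replication measure.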
# Pf growth 48h: inhibits P. falciparum growth in the first generation, 48 h; P. falciparum luciferase growth in erythrocytes, 48 h; 310,000 compounds, 5.9% hits; Potency, µM (titrated, usually from 28.7 µM), for inactives: at the top dose activity change, negative = inhibition, usual class: inhibitors; AID 504832; further: potency means the concentration at half of the fitted maximal effect; on the % scale 0 is the no-effect control and ±100 the full control effect
#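 Cell-based growth assay: transgenic P. falciparum expressing firefly luciferase, cultured in red cells within RPMI 1640 containing 0.5% w/v Albumax, 24 mM bicarbonate and gentamycin. A drop in luciferase activity indicates inhibition.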
# CHX counter: counter-screen hit for Shiga toxin inhibitors, cycloheximide; 300,000 compounds, 12% hits; cell reporter, cycloheximide protein synthesis inhibition counterscreen; max response, %; in the data active means max response mostly above about 13%, no sharp cut-off; inactive means mostly below about 14%; further: read at 38.3 µM for the half of the compounds with a filed dose; 0% is about no effect
# Pf growth 96h: inhibits malaria parasite growth, 96 h; P. falciparum luciferase reporter growth, 96 h; Potency, µM (series often up to 28.7 µM), without a hit: at the top dose activity change, negative = inhibition, most hits filed as inhibitors; 320,000 compounds, 6.9% hits; further: potency means the concentration at half of the fitted maximal effect; on the % scale 0 is the no-effect control and ±100 the full control effect
#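 96 h incubation, 37 C, 5% CO2, of luciferase-reporter P. falciparum-infected RBCs (2% hematocrit, 0.05% parasitemia final) with test compounds; endpoint luminescence.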
# Shiga inhibitor: blocks Shiga toxin action in Vero cells. inhibition, % at 38.7 µM. 290,000 compounds, 9.2% hits. Vero cells, Shiga toxin protein synthesis inhibition reporter; in the data active means inhibition mostly above about 28%, no sharp cut-off; inactive means mostly below about 43%; further: 0% is about no effect
# An asterisk follows results filed as active; ? = inconclusive; / = no result shown; + = active, no number; [ ] = remark or other dose. An excerpt weighted towards active compounds, which were near 21% of everything screened. Unless noted, the call rests on the fitted dose curve; in most records, active means well fitted inhibition curve with a large enough effect; inconclusive means small, poorly fitted or top-dose-only effect, or another doubt; inactive means no such curve, though single readings can be large or run the other way.
SMILES,HCV inh,HCMV antiviral,Pf growth 48h,CHX counter,Pf growth 96h,Shiga inhibitor
Cc1ccc(S(=O)(=O)CC(=O)c2ccc3c(c2)OCCO3)cc1,6%,11,58%,45*,51%,82*
CCC(c1nnc(SCC(=O)Nc2cc(S(C)(=O)=O)ccc2Cl)n1Cc1ccccc1)N(C)C (stereo unspecified),-1%,4,?,-3,-17%,-13
Cc1[nH]c2ccccc2c1C(=O)C(=O)NCc1cccs1,10%,?,6%,16,31%,-5
O=C(CSCc1ccccc1)N1CCN(c2ccccc2)CC1,-2%,-17,72%,47*,?,+
CC(C)(C)OC(=O)N1CCC(c2c(C(=O)N3CCCCC3)cnn2-c2ccc(F)cc2)CC1,/,15,/,/,/,/
OCCC1CN(Cc2cccnc2)CCN1CCc1ccccc1 (stereo unspecified),1%,-32,-11%,12,9.3µM*,2
CCc1ccc(NC(=O)c2ccc(F)c(S(=O)(=O)N3CCC(C)CC3)c2)cc1,/,-29,/,/,/,/
O=C(NC(=S)Nc1nc(-c2ccc([N+](=O)[O-])cc2)cs1)c1ccco1,-4%,-84*,28%,18*,?,51*
COc1ccc(Nc2nc(C)nc(N)c2S(=O)(=O)c2ccccc2)cc1,/,5,/,/,/,/
COc1ccc(NC(=O)c2cc(F)cc(F)c2)cc1Cl,?,48,117%,27*,/,82*
COc1ccc(-n2nc3c(c2NC(=O)C(C)Cl)CSC3)cc1 (stereo unspecified),-12%,33,-4%,-3,-18%,-4
CCc1nc(C)cc2c1sc1ccccc12,?,38,23%,19*,32%,38
CSc1nc(-c2ccc(Cl)cc2)nn1C(=O)c1ccco1,6%,101,/,62*,111%,65*
COc1ccc(N2C(=O)[C@@H]3[C@H](C2=O)[C@H]2c4ccccc4C=CN2[C@@H]3C(=O)Nc2ccccc2)cc1,-17%,95,/,9,9.3µM*,-7
CCCc1cc2c(cc1NC(=O)c1ccc(C(C)(C)C)cc1)OCO2,?,3,?,22*,18%,29*
Cc1ccc(CN(C)C[C@H]2OCc3cnnn3CCCC(=O)N([C@H](C)CO)C[C@@H]2C)cc1,/,17,/,/,/,/
O=C(Cn1nc(C(=O)O)c2ccccc2c1=O)c1c[nH]c2ccccc12,-30%,35,-10%,9.4*,-13%,35*
Cn1c(/C=C(\C#N)C(N)=S)ccc1-c1ccc(Br)cc1,-22%,46,?,15*,?,27
C=CCOC(=O)c1[nH]c2c(c1C)C(=O)CC(c1cc(OC)c(OC)c(OC)c1)C2 (stereo unspecified),?,/,9.3µM*,-1,12µM*,-9
O=S1(=O)CCC(NC(=S)Nc2ccc(Cl)cc2)C1 (stereo unspecified),5%,27,3%,-2,0%,12
Cc1ccccc1NC(=O)c1cnc2ccccn2c1=O,-13%,16,44%,79*,6.6µM*,86*
CCOC(=O)c1[nH]c(C)c(CCC(=O)N2CCN(c3cccc(OC)c3)CC2)c1C,/,4,/,/,/,/
CCOC(=O)c1c(NC(=O)Nc2ccc(F)cc2)sc2c1CCN(C)C2,?,?,8.3µM*,-1,?,-8
CC1Oc2ccccc2N(CC(=O)Nc2ccc3c(c2)OCO3)C1=O (stereo unspecified),11%,24,21%,16,23%,27
CS(=O)(=O)N1CCc2cc(S(=O)(=O)NCCNS(=O)(=O)c3ccc4c(c3)CCN4S(C)(=O)=O)ccc21,2%,-21,?,-3,43%,25
SMILES,HCV inh,HCMV antiviral,Pf growth 48h,CHX counter,Pf growth 96h,Shiga inhibitor
CCCOc1ccc(Oc2ccc(S(=O)(=O)N3CCN(C)CC3)cn2)cc1,?,-3,2%,/,5%,/
Cc1cc(C(F)F)n2nc(C(=O)Nc3cc(Cl)ccc3C)nc2n1,/,-1,/,/,/,/
Cc1ccc(C(=O)/C=C/c2c[nH]c3ccccc23)cc1,?,12,127%,52*,84%,148*
Cc1cc(N2CCC(C)CC2)nc(-n2nc(C)cc2C)n1,?,-37,0.74µM*,-1,/,-9
Cc1ccc(S(=O)(=O)CCC(=O)c2ccc(F)cc2)cc1,14%,-6,26%,0,66%,-9
CCOc1ccc(NC(=O)c2cc(F)c(F)cc2Cl)cc1OCC,-23%,-98*,0%,-2,-23%,2
COc1cc(OC)cc(C(=O)NCC(=O)NCC(c2ccco2)N2CCCCC2)c1 (stereo unspecified),24%,1,?,/,?,/
COc1ccc2nc(Nc3nc4cc5c(cc4s3)OCO5)sc2c1,-5%,-27,-10%,23*,-4%,64*
Cc1cc(C)cc(NC(=O)C(OC(=O)c2cccs2)c2ccccc2)c1 (stereo unspecified),-1%,-17,19%,14,21%,-4
O=C(Nc1nc2ccccc2s1)NC1CCCCC1,-24%,173,-8%,40*,?,125*
COc1cc(-c2nccc3cc4c(cc23)OCO4)cc(OC)c1OC,-14%,60,/,/,/,/
O=C(Nc1cccc(F)c1)N1CC=C(c2ccc(Cl)cc2)CC1,-10%,-25,/,46*,5.9µM*,75*
O=C(NC(CC(=O)N1CCN(c2ccccc2O)CC1)c1ccccc1)c1ccccc1Cl (stereo unspecified),?,70,10µM*,/,?,/
Cc1cc2c3c(c1C)C1(C(=O)N3C(C)(C)CC2C)C(C#N)=C(N)Oc2n[nH]c(C)c21 (stereo unspecified),1%,-11,?,-3,12%,-13
Cc1cccc(C(=O)Nc2c(C(=O)N3CCN(c4ccc(F)cc4)CC3)oc3ccccc23)c1,/,-21,/,/,/,/
Cc1ccc(NC(=O)CSc2nc(N)cc(N)n2)cc1S(=O)(=O)N1CCOCC1,4%,0,-6%,-1,?,-3
O=C(CCC(=O)N1CCOCC1)c1ccc(F)cc1,6%,-26,81%,24*,16%,55*
O=C(CN1C(=O)C2CCCCN2c2ccc(C(=O)N3CCCC3)cc21)NCc1cccc(F)c1 (stereo unspecified),/,-7,/,/,/,/
C/C(=N\S(=O)(=O)c1ccc(C)cc1)N(C)C,6%,-26,?,-1,-15%,-12
COc1cc2c(cc1NC(=O)COC(=O)C1CC(=O)N(Cc3ccco3)C1)oc1ccccc12 (stereo unspecified),4.5µM*,203,49%,23*,21%,63
CC(N)C(=O)NCC(=O)NC1CSSCC(C(=O)O)NC(=O)C(CO)NC(=O)C(C(C)O)NC(=O)C(Cc2ccccc2)NC(=O)C(C(C)O)NC(=O)C(CCCCN)NC(=O)C(Cc2c[nH]c3ccccc23)NC(=O)C(Cc2ccccc2)NC(=O)C(Cc2ccccc2)NC(=O)C(CC(N)=O)NC(=O)C(CCCCN)NC1=O (stereo unspecified),/,/,1%,/,?,/
CCCN(Cc1cccs1)C(=O)Nc1cc(C)ccc1OC,/,-18,/,/,/,/
CCOc1ccc(OCCC(=O)N(CC)CC(=O)Nc2c(F)cccc2F)cc1,1%,17,-28%,/,-22%,/
COc1ccc(NC(=O)CSCC(=O)Nc2cccc3ncccc23)cc1,0%[8.37 µM],-13,22%,/,10%,/
CC[C@H](C)[C@H](NC(=O)[C@H](Cc1ccc(O)cc1)NC(=O)[C@@H]1CCCN1C(=O)[C@H](CCCCN)NC(=O)[C@@H](N)CCCCN)C(=O)N[C@@H](CC(C)C)C(=O)O,/,/,/,-4,/,24
COc1ccc(CNC(=O)[C@H](Cc2c[nH]c3ccccc23)NC(=O)[C@@H]2Cc3ccccc3CN2)cc1,-2%,/,?,-4,?,-3
CCN1CCCC1CNC(=O)c1ccc(Sc2ccc(F)cc2)c([N+](=O)[O-])c1 (stereo unspecified),6.3µM*,-18,?,-1,?,-6
O=C1NC[C@@H](CCCCN2CCN(CCc3ccccc3)C(=O)C2=O)N(Cc2ccccc2)C1=O,/,-13,/,/,/,/
COc1nc(-c2ccccc2)cc(C(F)(F)F)n1,2%,19,-1%,1,/,-3
CCOc1ccccc1C(=O)Nc1nnc(SCC(=O)N2CCOCC2)s1,-19%,?,?,5,-122%,-14
